From PubChem BioAssay (NCI)
Compounds without any hit were thinned out: in the full panel of roughly 83,000, 20% have a hit.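 96-well plates, one dose, 48 hours. Percent growth reported; active if below 10.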 Values without a mark were called inactive. Activity calls are given as the source filed them.

The compounds below were run on UACC-257 melanoma (assay: NCI-60 one-dose screen, 48 h (100 = growth as untreated, 0 = no growth, -100 = all killed)). Conditions: 10 µM unless noted.

SMILES | growth
Cc1ccc(-c2onc3c(=O)[nH]nc(-c4ccccc4)c23)cc1 | 47.3%
O=C1CSC(=S)N1CCc1ccc(O)cc1 | 92%
CNC(=O)c1cc(Oc2ccc(NC(=O)Nc3ccc(Cl)c(OC(F)(F)F)c3)c(F)c2)ccn1 | 1.86% (active)
N#C/C(=C\c1ccc(-c2ccc(Cl)c(Cl)c2)o1)c1nc(-c2ccco2)cs1 | 118%
O=S(=O)(Nc1ccc(OC(F)F)cc1)c1ccc(-c2cnc(C3CC3)o2)cc1 | 75%
O=C1Nc2cc(-c3ccc(O)cc3)ccc2/C1=C/c1ccc[nH]1 | 20%
CON1C(=O)CC[C@]2(C)[C@H]3CC[C@@H]4C([C@@]5(C)CCC(=O)O5)CC[C@@]4(C)[C@]3(C)CC[C@H]2C1(C)C (some centres undefined) | 107%
Cn1cc(C(=O)c2nc(-c3c[nH]c4ccc(Br)cc34)no2)c2cc(F)ccc21 | 99.7%
COc1ccc(-n2nc(C)c3c(Nc4ccc(NC(=O)Nc5cccc(C(F)(F)F)c5)cc4)ncnc32)cc1 | -1.66% (active)
CC(C)C1=C[C@@]23CC[C@@H]4[C@](C)(CCC[C@@]4(C)C(=O)N4CCCNCC4)[C@H]2C[C@@H]1[C@H]1C(=O)CCC(=O)[C@H]13 | 106%
C#CCOc1ccc2ncnc(N3CCC(NC(=O)CCl)CC3)c2c1 | 79.7% [8.25 µM]
Cc1ccc(NC(=O)/C=C/c2ccccc2)c(C(N)=O)c1 | 63.2%
COc1ccc(/C=C\c2cc(OC)c(OC)c(OC)c2)cc1OC(=O)c1cccc(Cn2cc(CCOC(=O)[C@H](N)Cc3cn(C)c4ccccc34)nn2)c1 | 68.2%
O=C1c2ccccc2C(=O)c2c1ccc1[nH]c(-c3cccs3)nc21 | 87.5%
CN1CCN(Cc2ccc(NC(=O)c3cncc(C#Cc4cncn5ccnc45)c3)cc2C(F)(F)F)CC1 | 58.4%
CC(C)(C)c1cc(/C=N\NC(=O)/C=C/C=C/c2ccc3c(c2)OCO3)c(O)c(C(C)(C)C)c1 | 88%
CCCc1cc(=O)n2c(C(=O)Nc3ccc(F)cc3)c(C(=O)Nc3ccc(F)cc3)sc2n1 | 67.2% [30 µM]
O=C(O)COc1ccc(Cl)cc1C1CCCCC1 | 114%
NC(=O)c1cc(Br)ccc1NC(=O)/C=C/c1ccccc1 | 49.1%
Cc1nn(-c2ccc(F)cc2)c2ncnc(Oc3ccc(NC(=O)Nc4ccc(Cl)c(C(F)(F)F)c4)cc3)c12 | 99.9%

SMILES | growth
CSc1nc(-c2cccc(NC(=O)CCl)c2)c(C#N)c(=O)n1C | 63.5%
CCCCN(CCCC)CCCn1c(-c2ccccc2)ccc1-c1ccccc1 | 90.1%
Cc1c(/C=C/[N+](=O)[O-])ccc2c1[nH]c1ccccc12 | 90%
c1ccc(Cn2cc(-c3nc4ccccc4s3)c3cccnc32)cc1 | 110%
O=C(N/N=C/c1c[nH]c2ccccc12)c1cc(-c2ccccc2)on1 | 102%
CCCn1c(=O)[nH]c(N)c([C@H]2c3ccccc3Oc3[nH]c(=O)n(CCC)c(=O)c32)c1=O | 76.3%
CC(=O)O[C@H]1[C@@H]2OC(=O)C(CSc3ccccc3)[C@@H]2C[C@H]2O[C@]2(C)CC/C=C(\C)CCC[C@@H]1C (some centres undefined) | 15.8%
O=C1Nc2ccc(Br)cc2C12Oc1ccccc1C1CC(c3ccc(F)cc3)=NN12 (centres undefined) | 104%
C=C1c2nc3ccccc3n2C=C(c2cccc(Cl)c2)N1Cc1ccc(OC)cc1 | 34.4%
C#CC(F)(F)[C@]1(O)CC[C@H]2[C@@H]3CCC4=CC(=O)CCC4=C3[C@@H](c3ccc(C(C)=O)cc3)C[C@@]21C | 89.8%
CC(=O)O[C@H]1CC[C@]2(C)[C@H]3CC=C4[C@@H]5CC(C)(C)CC[C@]5(C(=O)NCCNCCNCCN)CC[C@@]4(C)[C@]3(C)CC[C@H]2C1(C)C | 93.1%
COc1ccc(-c2cc(NC(=O)Nc3ccc4ncsc4c3)no2)cc1 | 115%
CCN(CC)c1ccc(-c2cc(-c3cc(OC)c(OC)c(OC)c3)nc(N3CCOCC3)c2C#N)cc1 | -23.5% (active)
CC1=CC(=NN=c2cc(C)n([O-])c(C)c2)C=C(C)[N+]1=O | 77.4%
Cc1ccc2oc(=O)cc(C3c4ccc([nH]4)C(c4cc(=O)oc5ccc(C)cc45)c4ccc([nH]4)C(c4cc(=O)oc5ccc(C)cc45)c4ccc([nH]4)C(c4cc(=O)oc5ccc(C)cc45)c4ccc3[nH]4)c2c1 (centres undefined) | -67.7% (active)
COc1cc2c(cc1-c1c(C)noc1C)ncc1nc(C3CCOCC3)n([C@@H](C)COC(F)F)c12 | 36.7%
Cc1[nH]c(-c2cc(N)ccc2Cl)c2c1C(=O)CCCC2 | 18.6%
O=S(=O)(Nc1ccc(Br)c(Cl)c1)c1ccc(-c2cnc(C3CC3)o2)cc1 | 55.5%
C=CC(=O)Nc1cccc(-c2nc(SC)nc(NCCN3CCOCC3)c2C#N)c1 | 94.1%
